From PubChem BioAssay
MBNL1 CUG block = MBNL1-poly(CUG) RNA binding inhibition | Q9NR56 | TR-FRET MBNL1-His/biotin-(CUG)12 binding, 665/545 ratio | Potency, µM (doses to about 57.5 µM), for inactives: at the top dose activity change, negative = inhibition, actives largely listed as inhibitors | 280,000 compounds, 0.036% hits | AID 2675; active means well fitted inhibition curve with a large enough effect in the signal ratio, with a control signal flat, not every such curve was filed as active; inconclusive means small, poorly fitted or top-dose-only effect, or effect the other way, or a change in a side signal; inactive means no such curve, though single readings can be large or run the other way; the % refers to the signal ratio; further: potency means the concentration at half of the fitted maximal effect; on the % scale 0 is the no-effect control and ±100 the full control effect
Target sequence (Q9NR56 whole entry, looked up): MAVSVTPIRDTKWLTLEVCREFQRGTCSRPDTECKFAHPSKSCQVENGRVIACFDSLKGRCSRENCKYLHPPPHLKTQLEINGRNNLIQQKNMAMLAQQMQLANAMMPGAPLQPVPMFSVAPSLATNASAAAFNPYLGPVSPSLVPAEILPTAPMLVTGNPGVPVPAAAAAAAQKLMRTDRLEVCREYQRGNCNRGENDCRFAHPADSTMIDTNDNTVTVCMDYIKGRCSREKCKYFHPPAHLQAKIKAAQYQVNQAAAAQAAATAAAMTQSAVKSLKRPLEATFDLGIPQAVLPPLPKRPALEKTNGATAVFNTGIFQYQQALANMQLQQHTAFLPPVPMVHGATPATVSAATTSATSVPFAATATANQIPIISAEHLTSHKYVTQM
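Inhibition of protein-RNA binding appears as loss of TR-FRET between terbium anti-His antibody on MBNL1-His and streptavidin-XL665 on biotin-(CUG)12. Activity is normalized to buffer-only and uninhibited-complex controls.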
Glioma ERSR ind = induces the endoplasmic reticulum stress response in human glioma cells | 420,000 compounds, 0.02% hits | Potency, µM, inactives show at the highest dose activation, usual class: activators | U87-MG GRP78 promoter luciferase reporter, 16 h | AID 602332; further: potency means the concentration at half of the fitted maximal effect; series mostly up to about 76 µM; % of control where 0% means no effect; nearly all actives have a fitted effect of over 35% in size
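Stably transfected U87-MG human glioma cells carrying a GRP78-based luminescent sensor were seeded at 1000 cells/well, pin-dosed with compounds and incubated 16 h. Luciferase reagent was then added, and end-point luminescence was read after 10 min at room temperature.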
Mito fusion yeast = inhibitors of mitochondrial division or activators of mitochondrial fusion; Potency, µM (titrated, usually from 46.1 µM), inactives show top-dose growth rescue (activation), usual class: activators; S. cerevisiae fusion-defective mutant growth rescue, CellTiterGlo 48 h; 320,000 compounds, 0.23% hits; further: potency means the concentration at half of the fitted maximal effect; % of control where 0% means no effect; nearly all actives have a fitted effect of over 45% in size
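Read-out: ATP-based luminescence (CellTiterGlo, 10 min ambient) reporting growth of fusion-defective ts yeast after 48 hours at 37C on glycerol/ethanol YPEG medium in the presence of compound.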
A-T KAP1 phos = potential ataxia-telangiectasia treatments restoring KAP-1 phosphorylation. F2112 A-T fibroblasts, KAP-1 phosphorylation AlphaLISA; neocarzinostatin DNA damage 30 min before lysis. Potency, µM (top dose mostly 57.5 µM), without a hit: top-dose activation, actives largely listed as activators. 320,000 compounds, 0.19% hits; further: potency means the concentration at half of the fitted maximal effect; % of control where 0% means no effect; nearly all actives have a fitted effect of over 45% in size
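ATM-like activity read as KAP-1 phosphorylation via AlphaLISA donor/acceptor antibody pairs after lysis and 6 hr at 25C. Cells were ATM-null patient fibroblasts (F2112, hTERT), dosed 60 min, then exposed to the DSB inducer NCS for 30 min.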
ClpP mod = qHTS Assay for Activators of ClpP; ATP-dependent Clp protease proteolytic subunit (Bacillus subtilis (strain 168)), P80244; purified B. subtilis ClpP, FRET peptide cleavage, 20 min; 340,000 compounds, 1.9% hits; AID 651965, 2013; Potency, µM (titrated, usually from 57.5 µM), for inactives: top-dose activity change, negative = active; active means well fitted falling curve with a large enough effect; inconclusive means small, poorly fitted or top-dose-only effect; inactive means no such curve, though single readings can be large or run the other way; further: potency means the concentration at half of the fitted maximal effect; the source files actives as falling curves though it sought activators and does not explain the sign; nearly all actives have a fitted effect of over 65% in size
Target sequence (P80244 whole entry, looked up): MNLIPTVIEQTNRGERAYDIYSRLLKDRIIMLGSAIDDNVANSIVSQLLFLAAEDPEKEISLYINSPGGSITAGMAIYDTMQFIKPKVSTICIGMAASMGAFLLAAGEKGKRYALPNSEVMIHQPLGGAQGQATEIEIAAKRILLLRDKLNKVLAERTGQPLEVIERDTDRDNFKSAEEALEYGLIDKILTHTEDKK
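Buffer: 100 mM Tris/HCl pH8, 100 mM KCl, 0.05% low protease BSA, 2.5% glycerol, 0.01% Tween-20. ClpP 10 microg/mL final; 20 min RT; delta FRET normalized to ADEP and DMSO controls.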
TCR activator = activates T cell receptor signaling; primary human leukocytes, anti-CD3, IL-2 HTRF, 48 h; Potency, µM (top dose mostly 9.22 µM), inactives show at the highest dose activation of IL-2 secretion, usual class: activators; 330,000 tested, under 10 active; AID 504894; further: % of control where 0% means no effect
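IL-2 produced over 48 hr by a-CD3 bead-stimulated primary human leukocytes exposed to compounds was detected with a homogeneous time-resolved FRET immunoassay, 665nm acceptor signal after 320nm excitation.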
* = called active by the depositor; ! = not active in a repeat; [ ] = another dose, or the depositor's remark. Compounds with a hit are over-represented: about 1.8% of the library has one in this group of screens. Unless noted, the call rests on the fitted dose curve; in most records, active means well fitted curve in the direction sought with a large enough effect; inconclusive means small, poorly fitted or top-dose-only effect, or another doubt; inactive means no such curve, though single readings can be large; an effect the other way counts as inactive or inconclusive.

O=[N+]([O-])c1ccc(Nc2nc(NCCN3CCOCC3)nc(Nc3ccc(I)cc3)n2)cc1 was read as Glioma ERSR ind -5% and ClpP mod 0%.
`CS(=O)(=O)N(CC(=O)N/N=C/c1cccc2c1OCCO2)c1ccccc1Br` gave MBNL1 CUG block -1%, Glioma ERSR ind -7%, Mito fusion yeast 1%, A-T KAP1 phos -1%, ClpP mod inconclusive and TCR activator 2%.
`Nc1c2c(nc3ccccc13)N(c1ccccc1)CC2` gave MBNL1 CUG block inconclusive, Glioma ERSR ind 1%, Mito fusion yeast 3%, A-T KAP1 phos 8%, ClpP mod 16µM* and TCR activator 7%.
`CC1=C(C(=O)N2CCOCC2)C(c2ccccc2F)C2=C(CC(C)(C)CC2=O)N1` (stereo unspecified) gave MBNL1 CUG block -6%, Glioma ERSR ind -6%, Mito fusion yeast 0%, A-T KAP1 phos -3%, ClpP mod 14µM* and TCR activator 4%.
`O=C1OCCN1C(=O)[C@H]1[C@H](c2ccc(F)cc2)C(c2cccc(Cl)c2)=NN1c1ccccc1` gave Glioma ERSR ind -5%, A-T KAP1 phos 30%, ClpP mod 4% and TCR activator -6%[46.1 µM].
Screening COC(=O)Nc1ccc(S(=O)(=O)N2CCC(C(=O)N(C)C3CCCCC3)CC2)cc1 returned MBNL1 CUG block 3%, Glioma ERSR ind -7%, Mito fusion yeast 0%, A-T KAP1 phos 4%, ClpP mod 13µM* and TCR activator -3%.
For Nc1[nH]c(=O)[nH]c(=O)c1N=Cc1ccccc1 the results were Glioma ERSR ind -5%, ClpP mod 28µM* and TCR activator -8%.
For COc1cc(OC)c2c(-c3ccccc3)cc(=O)oc2c1C(CCN1CCOCC1)c1ccc2c(c1)OCO2 (stereo unspecified) the results were Glioma ERSR ind -1%, A-T KAP1 phos 3%, ClpP mod inconclusive and TCR activator 1%[46.1 µM].
For CC(C)(CNC(=O)c1cnn(-c2ncc3c(n2)-c2ccccc2CCC3)c1C1CC1)N1CCOCC1 the results were Glioma ERSR ind -3%.
`COc1ccc(CCNC(=O)c2cnn(-c3nccc(-c4cccs4)n3)c2C)cc1OC` gave Glioma ERSR ind 11%.
`Fc1cccc(Cl)c1CNC(c1ccccc1)c1ccccc1` gave MBNL1 CUG block -14%, Glioma ERSR ind -2%, Mito fusion yeast 2%, A-T KAP1 phos 32µM*, ClpP mod -3% and TCR activator -18%.
Screening CCOC(=O)c1c(C)[nH]c(C)c1C(=O)CSc1nc2ccccc2c(=O)n1-c1ccccc1C returned MBNL1 CUG block 5%, Glioma ERSR ind -6%, Mito fusion yeast 9%, A-T KAP1 phos 11%, ClpP mod 28µM* and TCR activator 4%[46.1 µM].
For CCOC(=O)c1cccc(COC(=O)c2cccc(-c3nnc(-c4ccccc4)o3)c2)c1 the results were MBNL1 CUG block -3%, Glioma ERSR ind -11%, Mito fusion yeast -3%, A-T KAP1 phos 11%, ClpP mod 32µM* and TCR activator 0%[46.1 µM].
For COCc1cc(C)nc(N2CCN(c3ccccc3)CC2)c1C#N the results were MBNL1 CUG block 2%, Glioma ERSR ind 1%, Mito fusion yeast 26%, A-T KAP1 phos -4%, ClpP mod -10% and TCR activator 2%.
For O=c1[nH]c(=O)n(Cc2ccccc2)c2nc(-c3ccco3)cc(C(F)(F)F)c12 the results were MBNL1 CUG block -2%, Glioma ERSR ind 0%, Mito fusion yeast 13%, A-T KAP1 phos 4%, ClpP mod 14µM* and TCR activator -1%.
`COc1ccc(S(=O)(=O)N2CCCCCC2)cc1C(=O)NCc1ccccc1Cl` gave Glioma ERSR ind -4%, Mito fusion yeast inconclusive, A-T KAP1 phos 8%, ClpP mod 25µM* and TCR activator -7%.
`COc1ccccc1-c1nc(C#N)c(N2CCN(c3ccccc3)CC2)o1` gave MBNL1 CUG block -7%, Glioma ERSR ind 0%, Mito fusion yeast 24%, A-T KAP1 phos -8%, ClpP mod 28µM* and TCR activator 5%.
Screening COCCCNC(=O)CSc1nc2cc(C(=O)NCCOC)ccc2c(=O)n1Cc1ccc2c(c1)OCO2 returned MBNL1 CUG block -12%, Glioma ERSR ind -1%, Mito fusion yeast 6%, A-T KAP1 phos 0%, ClpP mod 0% and TCR activator 10%.
C[C@H](c1ccccc1)N1C(=O)[C@H]2[C@@H]3[C@H](O)[C@H](O)CC(=O)[C@H]3CC[C@H]2C1=O was read as Glioma ERSR ind -4%.
COc1cc2nc(N3CCCCC3)nc(NC(C)C)c2cc1OC was read as ClpP mod 4%.
For CCCCc1n[nH]c2c1/C(=N/O)CC(c1ccccc1)C2 (stereo unspecified) the results were MBNL1 CUG block -13%, Glioma ERSR ind -4%, Mito fusion yeast 3%, A-T KAP1 phos 8%, ClpP mod 18µM* and TCR activator 1%.
Screening O=C1OCCN1C(=O)[C@H]1[C@H](c2ccc(Cl)cc2)C(c2cccc(Cl)c2)=NN1c1ccccc1 returned MBNL1 CUG block 15%, Glioma ERSR ind -5%, Mito fusion yeast 9%, A-T KAP1 phos 35µM*, ClpP mod 4% and TCR activator -8%.
Screening O=C(O)c1cc(-c2ccc(Cl)s2)nc2ccccc12 returned MBNL1 CUG block 113%, Glioma ERSR ind 5%, Mito fusion yeast 2%, A-T KAP1 phos -4% and TCR activator 12%.
O=C(Nc1ccc(Cl)cc1Cl)[C@@H]1CC=C[C@@H]2CCN(C3CCCCC3)C(=O)[C@@H]21 was read as Glioma ERSR ind -2% and ClpP mod 0%.
Screening CC12C=C(/C=C/CCc3ccco3)C(C)(C1)C(CCc1ccco1)CC2=O (stereo unspecified) returned Glioma ERSR ind -3%.
For CCOc1ccc(CNc2ccc3c(c2)ncn3C)cc1 the results were MBNL1 CUG block 12%, Glioma ERSR ind -5%, Mito fusion yeast 11%, A-T KAP1 phos -2%, ClpP mod 32µM* and TCR activator -5%.
Screening Cc1ccc(S(=O)(=O)N2CCCN(c3nc4cc(C)ccc4cc3C#N)CC2)cc1 returned MBNL1 CUG block -5%, Glioma ERSR ind -1%, Mito fusion yeast 4%, A-T KAP1 phos 5%, ClpP mod inconclusive and TCR activator -6%[46.1 µM].
`COc1cc2[nH]c(=O)n(CCC(=O)N3CCc4ccccc4C3)c(=O)c2cc1OC` gave MBNL1 CUG block -2%, Glioma ERSR ind 0%, Mito fusion yeast 1%, A-T KAP1 phos 0%, ClpP mod 28µM* and TCR activator -8%.
Fc1cccc(-c2cc3nc4c(c(N5CCOCC5)n3n2)CCCC4)c1 was read as MBNL1 CUG block 3%, Glioma ERSR ind 3%, Mito fusion yeast inconclusive, A-T KAP1 phos 19%, ClpP mod inconclusive and TCR activator -1%.
